CBFb RUNX1 block – inhibitors of human CBF-beta and RUNX1 interaction. 230,000 tested, under 10 active. AlphaScreen CBFb-His/RUNX1-biotin binding, biochemical. Potency, µM (top dose mostly 59.8 µM), actives largely listed as inhibitors. AID 1477
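Inhibition was taken as any reduction in AlphaScreen signal from the CBF-beta–RUNX1 pair (His and biotin tags, 30 nM each), measured after compound (15 min) and bead (90 min) incubations at room temperature.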
Menin-MLL TR inh – displaces Texas Red mutant MLL peptide from human menin | Potency, µM (series often up to 61.6 µM), usual class: inhibitors | 270,000 compounds, 0.23% hits | Menin + Texas Red MLL mutant peptide, fluorescence polarization | O00255; active means well fitted inhibition curve with a large enough effect in the polarisation, with a control signal flat, not every such curve was filed as active; inconclusive means small, poorly fitted or top-dose-only effect, or effect the other way, or a change in a side signal; inactive means no such curve, though single readings can be large or run the other way; the % refers to the polarisation
MLL CXXC-DNA inh – MLL CXXC-DNA interaction inhibition; Q03164; Potency, µM (doses to about 115 µM), most hits filed as inhibitors; 290,000 compounds, 0.037% hits; MLL-CXXC / FITC-HOXA9 DNA fluorescence polarization; active means well fitted inhibition curve with a large enough effect in the polarisation, with a control signal flat, not every such curve was filed as active; inconclusive means small, poorly fitted or top-dose-only effect, or effect the other way, or a change in a side signal; inactive means no such curve, though single readings can be large or run the other way; the % refers to the polarisation
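Fluorescence polarization: 7 uM MLL-CXXC (stock) preincubated 5 min with compounds, then 50 nM fluorescein-HOX-A9 DNA (stock) added; 30 min ambient. Buffer 50 mM Tris-HCl pH 7.5, 50 mM NaCl, 1 mM DTT, 0.05% BSA.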
LMNA splice mod – changes lamin A minigene splicing in HeLa cells | HeLa LMNA splicing GFP/RFP minigene ratio, 48 h | Potency, µM (highest dose often 46.1 µM), hits mostly inhibitors | 200,000 compounds, 0.01% hits; active means well fitted inhibition curve with a large enough effect in the signal ratio, with a control signal flat, not every such curve was filed as active; inconclusive means small, poorly fitted or top-dose-only effect, or effect the other way, or a change in a side signal; the % refers to the signal ratio
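Read-out is the ratio of GFP to DsRed2 object intensity, acquired by 488 nm laser-scanning cytometry on HeLa lamin A-EGFP minigene reporter cells. Compound incubation 48 hrs at 37 °C in Opti-MEM with 2% FBS; DMSO 0.5% final.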
Menin MLL FP FL – menin-MLL binding inhibition, fluorescein peptide; Fluorescence polarization, fluorescein-MLL peptide displacement from menin; FP activity change, % at 61.4 µM; 290,000 tested, under 10 active; active means well fitted curve in the direction sought with a large enough effect in the polarisation, not every such curve was filed as active; inconclusive means small, poorly fitted or top-dose-only effect, or effect the other way, or a change in a side signal; inactive means no such curve, though single readings can be large or run the other way; the % refers to the polarisation
MLL CXXC FP-Fl – disrupts human MLL CXXC domain binding to DNA. shares compounds with MLL CXXC-DNA inh. MLL CXXC-DNA binding, fluorescein FP. Potency, µM (series often up to 345 µM), actives largely listed as inhibitors. 200 compounds, 70% hits. AID 624160; further: nearly all actives have a fitted effect of over 80% in size
MLL CXXC FP-TR – disrupts human MLL CXXC domain binding to DNA, Texas Red | shares compounds with MLL CXXC-DNA inh | MLL CXXC-DNA binding, Texas Red fluorescence polarization | Potency, µM (titrated, usually from 345 µM), hits mostly inhibitors | 200 compounds, 40% hits; further: nearly all actives have a fitted effect of over 75% in size
MLL CXXC TRF – inhibitors of human MLL CXXC domain-DNA interaction, HTRF format. shares compounds with MLL CXXC-DNA inh. MLL CXXC-DNA binding, HTRF, biochemical. Potency, µM (titrated, usually from 172 µM), usual class: inhibitors. 210 compounds, 30% hits; further: nearly all actives have a fitted effect of over 80% in size
Hits are given with their value. The sample as a whole holds a higher share of hits than the screen did. Unless noted, the call rests on the fitted dose curve; in most records, active means well fitted curve in the direction sought with a large enough effect; inconclusive means small, poorly fitted or top-dose-only effect, or another doubt; inactive means no such curve, though single readings can be large; an effect the other way counts as inactive or inconclusive.

What do the screens show for `CCC(NC(=O)Nc1cc(OC)ccc1OC)c1c(-n2cccc2)sc2c1CCN(CC)C2` (configuration not stated)?
LMNA splice mod: inactive

How did O=C(CC(C(=O)N1CCc2ccccc21)n1ccnc1)N1CCc2ccccc2C1 (configuration not stated) do in these assays?
CBFb RUNX1 block: inactive; Menin-MLL TR inh: inactive; MLL CXXC-DNA inh: 32µM; LMNA splice mod: inactive; Menin MLL FP FL: inactive; MLL CXXC FP-Fl: inconclusive; MLL CXXC FP-TR: inactive; MLL CXXC TRF: inactive

Results for CCN(CC)c1ccc(N=Cc2ccc([N+](=O)[O-])o2)cc1 ?
CBFb RUNX1 block: inconclusive; Menin-MLL TR inh: inconclusive; MLL CXXC-DNA inh: inactive; LMNA splice mod: inconclusive; Menin MLL FP FL: inactive

Results for CC[C@H](C)[C@H](NC(=O)[C@H](CC(=O)O)NC(=O)[C@H](CC(C)C)NC(=O)[C@H](NC(C)=O)C(c1ccccc1)c1ccccc1)C(=O)N[C@H](C(=O)N[C@@H](Cc1c[nH]c2ccccc12)C(=O)O)[C@@H](C)CC ?
CBFb RUNX1 block: inactive; Menin-MLL TR inh: inactive; Menin MLL FP FL: inactive

Results for COc1ccc2occ(C(=O)c3ccc(N)cc3)c2c1 ?
Menin-MLL TR inh: inactive; MLL CXXC-DNA inh: inconclusive; Menin MLL FP FL: inactive; MLL CXXC FP-Fl: inactive; MLL CXXC FP-TR: inactive; MLL CXXC TRF: inactive

Results for O=c1nc2c(O)cccn2c2c1c(=O)[nH]c1ccccc12 ?
CBFb RUNX1 block: inactive; Menin-MLL TR inh: inactive; MLL CXXC-DNA inh: 32µM; LMNA splice mod: inconclusive; Menin MLL FP FL: inconclusive; MLL CXXC FP-Fl: 4µM; MLL CXXC FP-TR: inconclusive; MLL CXXC TRF: inconclusive

What do the screens show for `CN(C)C1C(=O)C(C(N)=O)=C(O)[C@@]2(O)C(=O)C3=C(O)c4c(O)ccc(Cl)c4[C@@H](O)C3C[C@@H]12` (some centres not stated)?
CBFb RUNX1 block: inactive; Menin-MLL TR inh: inactive; MLL CXXC-DNA inh: inactive; LMNA splice mod: inactive; Menin MLL FP FL: inconclusive

What do the screens show for `Cc1ccccc1S(=O)(=O)NC1OC(=O)C(Oc2ccccc2)=C1Br` (configuration not stated)?
CBFb RUNX1 block: inactive; Menin-MLL TR inh: inconclusive; MLL CXXC-DNA inh: inconclusive; LMNA splice mod: inconclusive; Menin MLL FP FL: inactive

Results for CCN1CCN(C(=O)N[C@H](C(=O)N[C@@H]2C(=O)N3C(C(=O)O)=C(CSc4nnnn4C)CS[C@@H]23)c2ccc(O)cc2)C(=O)C1=O ?
CBFb RUNX1 block: inactive; Menin-MLL TR inh: inactive; LMNA splice mod: inactive; Menin MLL FP FL: inactive

Results for CCOC(=O)COc1ccc(/C=C2/C(=O)NN(c3ccc(F)cc3)C2=O)cc1OC ?
Menin-MLL TR inh: inactive; MLL CXXC-DNA inh: inconclusive; Menin MLL FP FL: inactive; MLL CXXC FP-Fl: inconclusive; MLL CXXC FP-TR: inconclusive; MLL CXXC TRF: inactive

Results for Cc1ccccc1S(=O)(=O)NC1OC(=O)C(Cl)=C1Cl (configuration not stated) ?
CBFb RUNX1 block: inactive; Menin-MLL TR inh: inactive; MLL CXXC-DNA inh: inconclusive; LMNA splice mod: inconclusive; Menin MLL FP FL: inactive; MLL CXXC FP-Fl: 45µM; MLL CXXC FP-TR: 159µM; MLL CXXC TRF: inconclusive

What do the screens show for `O=C(Nc1cc(C(=O)Nc2ccc(S(=O)(=O)O)cc2S(=O)(=O)O)cc(C(=O)Nc2ccc(S(=O)(=O)O)cc2S(=O)(=O)O)c1)Nc1cc(C(=O)Nc2ccc(S(=O)(=O)O)cc2S(=O)(=O)O)cc(C(=O)Nc2ccc(S(=O)(=O)O)cc2S(=O)(=O)O)c1`?
CBFb RUNX1 block: inactive; Menin-MLL TR inh: inconclusive; MLL CXXC-DNA inh: 3.5µM; LMNA splice mod: inconclusive; Menin MLL FP FL: inconclusive; MLL CXXC FP-Fl: 4.5µM; MLL CXXC FP-TR: 11µM; MLL CXXC TRF: 3.1µM

What do the screens show for `COc1cccc(CS(=O)(=O)c2nnnn2-c2ccccc2)c1`?
CBFb RUNX1 block: inactive; Menin-MLL TR inh: inactive; Menin MLL FP FL: inactive

What do the screens show for `CCN(CC)CCC[C@H](C)Nc1c2ccc(Cl)cc2nc2ccc(OC)cc12`?
CBFb RUNX1 block: inactive; Menin-MLL TR inh: inactive; MLL CXXC-DNA inh: 45µM; LMNA splice mod: inconclusive; Menin MLL FP FL: inconclusive; MLL CXXC FP-Fl: 50µM; MLL CXXC FP-TR: inconclusive; MLL CXXC TRF: inactive

How did COc1cc(/C=C2\C(=O)NN(c3ccccc3)C2=O)cc([N+](=O)[O-])c1O do in these assays?
CBFb RUNX1 block: inactive; Menin-MLL TR inh: inconclusive; MLL CXXC-DNA inh: 25µM; Menin MLL FP FL: inactive; MLL CXXC FP-Fl: 45µM; MLL CXXC FP-TR: 113µM; MLL CXXC TRF: inactive

Results for CCOC(=O)/C(=C/C=C1\Sc2cc(OCC)c(OCC)cc2N1CC)C(C)=O ?
CBFb RUNX1 block: inactive; Menin-MLL TR inh: inactive; MLL CXXC-DNA inh: inconclusive; LMNA splice mod: inconclusive; Menin MLL FP FL: inconclusive; MLL CXXC FP-Fl: 0.56µM; MLL CXXC FP-TR: inconclusive; MLL CXXC TRF: inactive

What do the screens show for `O=c1[nH]c2ccccc2c2nc3ccccn3c12`?
CBFb RUNX1 block: inactive; Menin-MLL TR inh: inconclusive; MLL CXXC-DNA inh: inactive; LMNA splice mod: inactive; Menin MLL FP FL: inactive

How did O=C(Cn1c(=O)oc2cc(S(=O)(=O)N3CCCC3)ccc21)Nc1ccc(OC(F)(F)F)cc1 do in these assays?
LMNA splice mod: inactive

How did Cc1ccc(-c2nc3n(n2)Cc2ccccc2-3)cc1 do in these assays?
CBFb RUNX1 block: inactive; Menin-MLL TR inh: inactive; MLL CXXC-DNA inh: inactive; LMNA splice mod: inconclusive; Menin MLL FP FL: inactive

Results for CN(C)c1ncc2nc(-c3ccc(Cl)cc3)c(=O)n(CCC#N)c2n1 ?
Menin-MLL TR inh: inactive; LMNA splice mod: inactive; Menin MLL FP FL: inconclusive

How did O=C(O)c1ccc2c(c1)C(=O)/C(=C\c1ccco1)C2=O do in these assays?
CBFb RUNX1 block: inconclusive; Menin-MLL TR inh: inconclusive; MLL CXXC-DNA inh: 32µM; LMNA splice mod: inactive; Menin MLL FP FL: inactive; MLL CXXC FP-Fl: 22µM; MLL CXXC FP-TR: inactive; MLL CXXC TRF: 49µM

Results for CCCCCCCCOc1ccccc1C(=O)Nc1ccc(C(=O)OCC[N+](C)(CC)CC)cc1 ?
Menin-MLL TR inh: inactive; MLL CXXC-DNA inh: inconclusive; Menin MLL FP FL: inactive

How did COc1cc(/C=C2\C(=O)NN(c3ccc(C)cc3)C2=O)cc([N+](=O)[O-])c1O do in these assays?
CBFb RUNX1 block: inactive; Menin-MLL TR inh: inconclusive; MLL CXXC-DNA inh: 22µM; LMNA splice mod: inconclusive; Menin MLL FP FL: inactive; MLL CXXC FP-Fl: 18µM; MLL CXXC FP-TR: 89µM; MLL CXXC TRF: inactive
